# PubChem BioAssay AID1159580 (chemical genetic matrix, 2015)
# Out of some 5,500 compounds screened, about 2,000 (36%) were called active. Another 18% or so got no clear call; they are omitted. The list shows a part of the results. Values without a mark were called inactive. Rule as the data show it: active = normalized growth mostly below about 0.91 (no sharp cut-off); inconclusive = no clear call, values can overlap the other calls; inactive = mostly above about 0.92.
# Assay: chemical genetic growth profiling, strain panel (AID 1159580);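 also: tested at 20 µM; growth read once vehicle control cultures reached saturation at 30 °C; 1 = growth at the plate median or of vehicle wells; lower values mean less growth of the strain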
# Conditions: growth OD
# [1] = S. cerevisiae deletion strains, locus YAL013W, strain DEP1, hits give low values
# [2] = S. cerevisiae deletion strains, locus YGR078C, strain PAC10, hits give low values
# [3] = S. cerevisiae deletion strains, locus YNL322C, strain KRE1, hits give low values
compound,measurement,setting,value
O=C1NC(=O)C(c2ccccc2)(c2ccccc2)N1,normalized growth,[1],1.01
same,normalized growth,"S. cerevisiae deletion strains, locus YAL040C, strain CLN3, hits give low values",1.1
same,normalized growth,"S. cerevisiae deletion strains, locus YCL061C, strain MRC1 (second series), hits give low values",1
same,normalized growth,"S. cerevisiae deletion strains, locus YDR363W, strain ESC2, hits give low values",1.02
same,normalized growth,"S. cerevisiae deletion strains, locus YER002W, strain NOP16, hits give low values",0.991
same,normalized growth,[2],1.02
same,normalized growth,"S. cerevisiae deletion strains, locus YNL128W, strain TEP1, hits give low values",1
same,normalized growth,"S. cerevisiae deletion strains, locus YNL175C, strain NOP13, hits give low values",0.993
same,normalized growth,"S. cerevisiae deletion strains, locus YNL197C, strain WHI3, hits give low values",1.01
same,normalized growth,"S. cerevisiae deletion strains, locus YNL224C, strain SQS1, hits give low values",0.975
same,normalized growth,[3],1.03
same,normalized growth,"S. cerevisiae deletion strains, locus YOR083W, strain WHI5 (second series), hits give low values",1.03
O=C1c2ccccc2C(=O)C1(c1ccccc1)[N+](=O)[O-],normalized growth,[1],0.848 (active)
same,normalized growth,"S. cerevisiae deletion strains, locus YBR229C, strain ROT2, hits give low values",0.78 (active)
same,normalized growth,"S. cerevisiae deletion strains, locus YCL061C, strain MRC1, hits give low values",0.818 (active)
same,normalized growth,"S. cerevisiae deletion strains, locus YDL101C, strain DUN1, hits give low values",0.776 (active)
same,normalized growth,"S. cerevisiae deletion strains, locus YDL134C, strain PPH21, hits give low values",0.897 (active)
same,normalized growth,"S. cerevisiae deletion strains, locus YEL061C, strain CIN8, hits give low values",0.943
same,normalized growth,[2],0.664 (active)
same,normalized growth,"S. cerevisiae deletion strains, locus YHR030C, strain SLT2, hits give low values",0.587 (active)
same,normalized growth,"S. cerevisiae deletion strains, locus YHR087W, strain rtc3, hits give low values",0.811 (active)
same,normalized growth,"S. cerevisiae deletion strains, locus YJR043C, strain POL32, hits give low values",0.861 (active)
same,normalized growth,"S. cerevisiae deletion strains, locus YJR075W, strain HOC1, hits give low values",0.747 (active)
same,normalized growth,"S. cerevisiae deletion strains, locus YLR039C, strain RIC1, hits give low values",0.734 (active)
same,normalized growth,"S. cerevisiae deletion strains, locus YLR058C, strain SHM2 (second series), hits give low values",1.03
same,normalized growth,"S. cerevisiae deletion strains, locus YLR085C, strain ARP6, hits give low values",0.975
same,normalized growth,"S. cerevisiae deletion strains, locus YLR262C, strain YPT6, hits give low values",0.8 (active)
same,normalized growth,"S. cerevisiae deletion strains, locus YML094W, strain GIM5, hits give low values",0.946
same,normalized growth,"S. cerevisiae deletion strains, locus YMR219W, strain ESC1, hits give low values",0.832 (active)
same,normalized growth,"S. cerevisiae deletion strains, locus YMR263W, strain SAP30, hits give low values",0.813 (active)
same,normalized growth,"S. cerevisiae deletion strains, locus YMR307W, strain GAS1, hits give low values",0.919
same,normalized growth,"S. cerevisiae deletion strains, locus YNL153C, strain GIM3, hits give low values",0.803 (active)
same,normalized growth,"S. cerevisiae deletion strains, locus YNL298W, strain CLA4 (second series), hits give low values",0.956
same,normalized growth,[3],1.01
same,normalized growth,"S. cerevisiae deletion strains, locus YNR030W, strain Alg12, hits give low values",0.0637 (active)
same,normalized growth,"S. cerevisiae deletion strains, locus YOL006C, strain TOP1, hits give low values",0.893
same,normalized growth,"S. cerevisiae deletion strains, locus YPL055C, strain LGE1, hits give low values",0.799 (active)
same,normalized growth,"S. cerevisiae deletion strains, locus YPL241C, strain CIN2, hits give low values",0.0628 (active)
same,normalized growth,"S. cerevisiae deletion strains, locus YPR135W, strain CTF4, hits give low values",0.798
same,normalized growth,"S. cerevisiae strains, strain wild type, hits give low values",0.985
